Laboratory results: PubChem BioAssay (Tox21)
Results filed as inconclusive are left out. Active and inactive are the calls of the source. Unless noted, calls come from the whole dose curve; as a rule, active = well fitted curve in the direction sought with a large enough effect in the repeat runs; inconclusive = weak or mixed curves; inactive = no such curve, though single readings can be large; an effect the other way counts as inactive or inconclusive.

Columns and labels:
[1] = qHTS assay for small molecule agonists of the p53 signaling pathway (AID 651631; calls by dose curve; note: potency is the fitted concentration of half-maximal effect; nearly all actives have a fitted effect of over 15% in size)
How it was run: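 HCT-116 cells carrying a stable p53 response element–beta-lactamase reporter were plated, rested 5 h at 37 °C, then exposed to compound in DMSO for 16 h at 37 °C; reporter activity was read as FRET substrate fluorescence after 2 h at room temperature.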

[2] = qHTS assay for small molecules that induce genotoxicity in human embryonic kidney cells expressing luciferase-tagged ATAD5 (AID 651632); note: % is set by controls: 0 for no effect and ±100 for the full control effect; nearly all actives have a fitted effect of over 15% in size
How it was run: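 Test compounds were delivered by pin tool onto HEK293T reporter cells (2,000/well) expressing ATAD5 fused to luciferase. After 16 hr at 37C, 5% CO2, Amplite was added for 30 min at room temperature and luminescence was measured.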

[3] = qHTS assay for small molecule agonists of the p53 signaling pathway - cell viability (AID 651633; calls by dose curve; note: potency is the fitted concentration of half-maximal effect; nearly all actives have a fitted effect of over 30% in size)
How it was run: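 p53RE-bla cells, seeded at 4,000 per well and rested 5 h at 37 C/5% CO2, received compounds in DMSO for 16 h at 37 C. CellTiter-Glo was then added, and luminescence was read after 30 min at room temperature to gauge cytotoxicity.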

[4] = qHTS assay for small molecules that induce genotoxicity in human embryonic kidney cells expressing luciferase-tagged ATAD5 - cell viability (AID 651634; calls by dose curve; note: % is set by controls: 0 for no effect and ±100 for the full control effect; nearly all actives have a fitted effect of over 25% in size)
How it was run: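 Quantitative high-throughput format. HEK293T cells expressing ATAD5 fused to luciferase were plated at 2,000 cells/well and treated 15.5 hr with compound versus DMSO. Viability was determined by fluorescent live-cell protease substrate, 30 min at 37C.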

[5] = qHTS assay for small molecule disruptors of the mitochondrial membrane potential - cell viability (AID 720634; calls by dose curve;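 note: human HepG2 liver cancer cells; series mostly up to about 83 µM; % is set by controls: 0 for no effect and ±100 for the full control effect; nearly all actives have a fitted effect of over 20% in size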)
How it was run: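 Same-well counter-screen: following the MMP dye addition, CellTiter-Glo was added to 1 hr compound-treated HepG2 cells and luminescence read after 30 min at room temperature.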

[6] = qHTS assay for small molecule disruptors of the mitochondrial membrane potential (AID 720635); note: % is set by controls: 0 for no effect and ±100 for the full control effect
How it was run: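 HepG2 cells (2,000/well) attached overnight at 37C, then took compound for 1 hr at 37C, 5% CO2. Mito-MPS dye was added for 30 min; fluorescence was read at 490/535 nm (monomers) and 540/590 nm (aggregates).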

[7] = qHTS assay to test for compound auto fluorescence at 590 nm (red) in HepG2 cells (AID 720674); note: % is set by controls: 0 for no effect and ±100 for the full control effect
How it was run: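 Compound auto-fluorescence is scored relative to Rose Bengal sodium, measured at 540/590 nm in live HepG2 cultures after 1 hr compound contact (37 C, 5% CO2).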

[8] = qHTS assay to test for compound auto fluorescence at 535 nm (green) in HepG2 cells (AID 720675); note: % is set by controls: 0 for no effect and ±100 for the full control effect
[9] = qHTS assay to test for compound auto fluorescence at 460 nm (blue) in HEK293 cells (AID 720678); note: % is set by controls: 0 for no effect and ±100 for the full control effect
How it was run: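 Blue-channel (Ex/Em 405/460 nm) intensity measured in HEK293 cultures after overnight compound exposure at 37C; signal expressed relative to triamterene. Cells plated 2,000 per well in 10% dialyzed FBS medium and allowed 4-5 hr to attach.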

[10] = qHTS assay to test for compound auto fluorescence at 590 nm (red) in HEK293 cells (AID 720679); note: % is set by controls: 0 for no effect and ±100 for the full control effect
How it was run: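 Red-channel autofluorescence (Ex/Em 540/590 nm; Rose Bengal sodium reference) was measured after overnight 37C, 5% CO2 exposure of attached HEK293 cells, 2,000 per well in medium with 10% dialyzed FBS.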

[11] = qHTS assay to test for compound auto fluorescence at 535 nm (green) in HEK293 cells (AID 720680); note: % is set by controls: 0 for no effect and ±100 for the full control effect
[12] = qHTS assay to test for compound auto fluorescence at 460 nm (blue) in HEK293 cell free culture (AID 720681); note: % is set by controls: 0 for no effect and ±100 for the full control effect
How it was run: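 Test compounds were pinned into cell-free culture medium (DMEM with 10% FBS) and fluorescence was read directly at Ex/Em 405/460 nm. Signals were expressed as fluorescence equivalents of triamterene, with DMSO vehicle as control.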

[13] = qHTS assay to test for compound auto fluorescence at 535 nm (green) in HEK293 cell free culture (AID 720682); note: % is set by controls: 0 for no effect and ±100 for the full control effect
How it was run: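 Read-out: 485/535 nm fluorescence intensity, calibrated against fluorescein. Medium only (DMEM + 10% FBS, no cells); test compound or DMSO vehicle added by pintool before plate reading.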

[14] = qHTS assay to test for compound auto fluorescence at 590 nm (red) in HEK293 cell free culture (AID 720683); note: % is set by controls: 0 for no effect and ±100 for the full control effect
How it was run: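 Tox21 10K library compounds were pinned into cell-free DMEM with 10% FBS and fluorescence was read at excitation 540 nm. Activity is expressed as Rose Bengal sodium equivalency.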

[15] = qHTS assay to test for compound auto fluorescence at 590 nm (red) in HepG2 cell free culture (AID 720684); note: % is set by controls: 0 for no effect and ±100 for the full control effect
How it was run: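 Readout: intrinsic compound fluorescence at 590 nm emission after 540 nm excitation, scaled to Rose Bengal sodium. Matrix was cell-free MEM with 10% FBS; DMSO vehicle wells served as control.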

[16] = qHTS assay to test for compound auto fluorescence at 460 nm (blue) in HepG2 cell free culture (AID 720685); note: % is set by controls: 0 for no effect and ±100 for the full control effect
How it was run: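 Cell-free plates of MEM plus 10% FBS received 23 nL compound or DMSO vehicle; blue-channel (405/460 nm) intensity scored against triamterene as reference fluorophore.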

[17] = qHTS assay to test for compound auto fluorescence at 535 nm (green) in HepG2 cell free culture (AID 720686); note: % is set by controls: 0 for no effect and ±100 for the full control effect
[18] = qHTS assay to test for compound auto fluorescence at 460 nm (blue) in HepG2 cells (AID 720687); note: % is set by controls: 0 for no effect and ±100 for the full control effect
How it was run: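 Cells (2,000/well in MEM with 10% FBS) attached overnight at 37 C, then were exposed to compound or DMSO for 1 hr at 37 C, 5% CO2. Fluorescence read at Ex/Em 405/460 nm, expressed as triamterene-equivalent signal.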

[19] = qHTS assay to identify small molecule antagonists of the glucocorticoid receptor (GR) signaling pathway - cell viability counter screen (AID 720693); note: potency is the fitted concentration of half-maximal effect; nearly all actives have a fitted effect of over 55% in size
[20] = qHTS assay for identifying genotoxic compounds that show differential cytotoxicity against isogenic chicken DT40 cell lines with known DNA damage response pathways - wild type cell line (AID 743012); note: potency is the fitted concentration of half-maximal effect; nearly all actives have a fitted effect of over 60% in size
How it was run: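 300 wt DT40 cells/well; cpd (DMSO) pintool-transferred after ~0.5 h at 37 C/5% CO2; 40 h incubation; CellTiter-Glo added, 30 min RT; luminescence read.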

[21] = qHTS assay for identifying genotoxic compounds that show differential cytotoxicity against isogenic chicken DT40 cell lines with known DNA damage response pathways - Rad54/Ku70 mutant cell line (AID 743015); note: potency is the fitted concentration of half-maximal effect; nearly all actives have a fitted effect of over 60% in size
[22] = qHTS assay to identify small molecule antagonists of the androgen receptor (AR) signaling pathway - cell viability counter screen (AID 743033; note: % is set by controls: 0 for no effect and ±100 for the full control effect; nearly all actives have a fitted effect of over 45% in size)
[23] = molecular target: Androgen receptor (Homo sapiens) (UniProt P10275); experiment: qHTS assay to identify small molecule agonists of the androgen receptor (AR) signaling pathway using the MDA cell line (AID 743040; note: % is set by controls: 0 for no effect and ±100 for the full control effect; nearly all actives have a fitted effect of over 20% in size)
Androgen receptor (Homo sapiens), sequence (P10275 whole entry, looked up): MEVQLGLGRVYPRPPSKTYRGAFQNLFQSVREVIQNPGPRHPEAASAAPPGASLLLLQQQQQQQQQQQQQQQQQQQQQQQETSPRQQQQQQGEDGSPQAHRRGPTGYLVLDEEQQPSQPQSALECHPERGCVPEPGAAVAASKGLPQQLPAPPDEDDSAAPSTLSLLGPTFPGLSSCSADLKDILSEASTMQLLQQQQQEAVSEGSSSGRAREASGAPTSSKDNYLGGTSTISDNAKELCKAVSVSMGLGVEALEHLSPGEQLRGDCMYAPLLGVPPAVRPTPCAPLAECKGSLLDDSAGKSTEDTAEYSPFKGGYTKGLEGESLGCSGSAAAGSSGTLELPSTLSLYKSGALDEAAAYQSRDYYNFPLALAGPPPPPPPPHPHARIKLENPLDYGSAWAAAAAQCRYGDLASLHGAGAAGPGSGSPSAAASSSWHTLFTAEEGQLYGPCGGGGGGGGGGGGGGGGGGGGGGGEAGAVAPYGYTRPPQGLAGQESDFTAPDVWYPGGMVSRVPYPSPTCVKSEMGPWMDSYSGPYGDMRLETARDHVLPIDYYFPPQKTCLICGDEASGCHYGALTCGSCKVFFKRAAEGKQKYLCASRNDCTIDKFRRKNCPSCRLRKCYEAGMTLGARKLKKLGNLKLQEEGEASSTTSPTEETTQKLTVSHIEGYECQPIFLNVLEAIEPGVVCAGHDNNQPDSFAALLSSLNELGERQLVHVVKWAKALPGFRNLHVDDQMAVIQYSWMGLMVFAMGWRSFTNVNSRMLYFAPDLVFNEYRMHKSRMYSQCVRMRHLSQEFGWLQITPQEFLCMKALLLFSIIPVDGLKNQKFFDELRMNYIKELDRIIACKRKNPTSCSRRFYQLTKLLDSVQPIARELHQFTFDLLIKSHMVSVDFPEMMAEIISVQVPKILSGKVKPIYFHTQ
How it was run: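 Agonist activity is measured as luciferase luminescence in human MDA-kb2 cells whose MMTV reporter responds to both AR and GR. Compounds in DMSO incubate 16 h at 37C, 0% CO2, and ONE-Glo is read after 30 min.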

[24] = qHTS assay to identify small molecule antagonists of the androgen receptor (AR) signaling pathway using the MDA cell line - cell viability counter screen (AID 743041; note: potency is the fitted concentration of half-maximal effect; nearly all actives have a fitted effect of over 45% in size)
How it was run: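 qHTS viability read-out; MDA-kb2 AR-luc; R1881-stimulated; 16 h exposure at 37C, 0% CO2; CellTiter-Fluor, 30 min; fluorescence intensity.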

[25] = molecular target: Androgen receptor (Homo sapiens) (UniProt P10275); experiment: qHTS assay to identify small molecule antagonists of the androgen receptor (AR) signaling pathway using the MDA cell line (AID 743042; note: potency is the fitted concentration of half-maximal effect; nearly all actives have a fitted effect of over 55% in size)
How it was run: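 MDA-kb2 cells (human breast carcinoma, stably carrying an MMTV-luciferase reporter responsive to AR and GR) were plated at 3,000 cells/well and preincubated 5 hr at 37C, then given compound plus R1881 agonist for 16 h. ONE-Glo luminescence was read.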

[26] = qHTS assay to identify small molecule antagonists of the thyroid receptor (TR) signaling pathway - cell viability counter screen (AID 743064); note: potency is the fitted concentration of half-maximal effect; nearly all actives have a fitted effect of over 50% in size
How it was run: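 GH3.TRE-Luc rat pituitary cells carrying a TRE-luciferase reporter were treated with compound plus 1 nM T3 (final) for 23.5 h at 37 °C. Viability was then read in the same wells by CellTiter-Fluor fluorescence after a further 30 min.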

[27] = qHTS assay to identify small molecule antagonists of the thyroid receptor (TR) signaling pathway (AID 743065); note: potency is the fitted concentration of half-maximal effect; nearly all actives have a fitted effect of over 55% in size
How it was run: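 GH3.TRE-Luc rat pituitary cells carrying two TR response elements driving luciferase were plated for 4 h, given compound plus 1 nM T3 (final), and incubated 23.5 h at 37 C. ONE-Glo luminescence measured reporter inhibition; CellTiter-Fluor fluorescence tracked cytotoxicity.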

[28] = qHTS assay to identify small molecule antagonists of the estrogen receptor alpha (ER-alpha) signaling pathway - cell viability counter screen (AID 743074; calls by dose curve;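 note: HEK293 cells carrying ER-alpha-UAS-bla reporter stimulated with 17beta-estradiol; potency is the fitted concentration of half-maximal effect; nearly all actives have a fitted effect of over 45% in size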)
[29] = molecular target: Estrogen receptor (Homo sapiens) (UniProt P03372); experiment: qHTS assay to identify small molecule agonists of the estrogen receptor alpha (ER-alpha) signaling pathway (AID 743075; calls by dose curve)
Estrogen receptor (Homo sapiens), sequence (P03372 whole entry, looked up): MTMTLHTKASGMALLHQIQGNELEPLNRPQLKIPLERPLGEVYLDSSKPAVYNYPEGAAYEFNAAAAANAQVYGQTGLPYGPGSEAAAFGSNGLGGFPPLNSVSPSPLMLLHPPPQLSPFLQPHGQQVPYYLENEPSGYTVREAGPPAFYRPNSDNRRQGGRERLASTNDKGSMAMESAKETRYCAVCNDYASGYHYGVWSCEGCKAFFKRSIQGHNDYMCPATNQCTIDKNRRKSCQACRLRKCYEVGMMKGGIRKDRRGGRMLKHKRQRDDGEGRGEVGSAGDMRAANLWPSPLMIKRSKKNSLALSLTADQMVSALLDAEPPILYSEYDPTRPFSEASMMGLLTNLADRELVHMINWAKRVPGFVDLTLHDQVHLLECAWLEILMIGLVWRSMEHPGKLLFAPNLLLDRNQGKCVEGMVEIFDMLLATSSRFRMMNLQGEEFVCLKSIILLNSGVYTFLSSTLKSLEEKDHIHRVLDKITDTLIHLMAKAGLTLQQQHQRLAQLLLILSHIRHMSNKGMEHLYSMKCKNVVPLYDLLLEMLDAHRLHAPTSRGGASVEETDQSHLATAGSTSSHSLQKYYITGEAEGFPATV

[30] = qHTS assay to identify small molecule antagonists of the estrogen receptor alpha (ER-alpha) signaling pathway using the BG1 cell line (AID 743080; calls by dose curve;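 note: BG1 cells stimulated with 17beta-estradiol alongside compound; potency is the fitted concentration of half-maximal effect; nearly all actives have a fitted effect of over 25% in size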)
How it was run: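 Luciferase inhibition measured with ONE-Glo after 30 min at RT in BG1Luc4E2 cells given test compounds and 17beta-estradiol for 21.5 h at 37 C; CellTiter-Fluor viability read in the same wells beforehand.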

[31] = qHTS assay to identify small molecule antagonists of the estrogen receptor alpha (ER-alpha) signaling pathway using the BG1 cell line - cell viability counter screen (AID 743081);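 note: compound given together with 17beta-estradiol as the ER stimulus; potency is the fitted concentration of half-maximal effect; nearly all actives have a fitted effect of over 45% in size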
[32] = molecular target: Aromatase (Homo sapiens) (UniProt P11511); experiment: qHTS assay to identify aromatase inhibitors (AID 743083); note: potency is the fitted concentration of half-maximal effect; nearly all actives have a fitted effect of over 55% in size
Aromatase (Homo sapiens), sequence (P11511 whole entry, looked up): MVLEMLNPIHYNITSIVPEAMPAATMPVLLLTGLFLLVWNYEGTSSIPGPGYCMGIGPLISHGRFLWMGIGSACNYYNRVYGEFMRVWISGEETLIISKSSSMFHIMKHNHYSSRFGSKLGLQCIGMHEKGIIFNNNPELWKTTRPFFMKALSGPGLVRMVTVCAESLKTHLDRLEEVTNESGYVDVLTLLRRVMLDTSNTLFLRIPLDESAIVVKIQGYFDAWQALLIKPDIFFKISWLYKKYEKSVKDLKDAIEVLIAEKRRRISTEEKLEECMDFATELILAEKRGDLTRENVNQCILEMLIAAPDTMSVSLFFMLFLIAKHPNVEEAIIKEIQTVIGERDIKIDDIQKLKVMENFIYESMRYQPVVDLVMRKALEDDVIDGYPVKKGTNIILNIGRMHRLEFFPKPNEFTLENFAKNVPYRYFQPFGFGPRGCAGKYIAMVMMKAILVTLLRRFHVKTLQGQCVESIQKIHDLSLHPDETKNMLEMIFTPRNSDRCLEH

[33] = qHTS assay to identify small molecule phospholipidosis (PLD) inducers (AID 1259344; active = well fitted curve in the direction sought with a large enough effect; an effect the other way counts as inactive or inconclusive; note: % is set by controls: 0 for no effect and ±100 for the full control effect)
How it was run: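 Cells (HepG2, 900 per well) attach for 4 h, receive LipidTOX Red and compound together, incubate 24 h at 37 C, are fixed 30 min with paraformaldehyde/Hoechst, then imaged at one site per well.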

[34] = molecular target: Nuclear receptor subfamily 1 group I member 2 (Rattus norvegicus) (UniProt Q9R1A7); experiment: Rat pregnane X receptor (rPXR) activation by small molecules, qHTS assay (AID 1346983); details: rPXR luciferase reporter cells, One-Glo luminescence, 24 h; max activation: hits give high values; note: % is set by controls: 0 for no effect and ±100 for the full control effect; nearly all actives have a fitted effect of over 20% in size
Nuclear receptor subfamily 1 group I member 2 (Rattus norvegicus), sequence (Q9R1A7 whole entry, looked up): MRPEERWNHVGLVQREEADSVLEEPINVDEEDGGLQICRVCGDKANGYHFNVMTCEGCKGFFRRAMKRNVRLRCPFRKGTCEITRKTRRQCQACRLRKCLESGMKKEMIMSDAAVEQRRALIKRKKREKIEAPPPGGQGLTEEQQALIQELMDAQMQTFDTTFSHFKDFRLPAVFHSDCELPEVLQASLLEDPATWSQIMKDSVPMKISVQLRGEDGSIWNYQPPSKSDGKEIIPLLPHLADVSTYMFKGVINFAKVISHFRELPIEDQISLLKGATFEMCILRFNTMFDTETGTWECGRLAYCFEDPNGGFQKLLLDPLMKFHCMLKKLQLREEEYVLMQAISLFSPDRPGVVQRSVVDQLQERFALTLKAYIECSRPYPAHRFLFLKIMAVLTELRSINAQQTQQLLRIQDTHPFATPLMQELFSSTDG
How it was run: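 Cell-based rPXR luciferase reporter assay, 2,000 cells per well, rested 5hr at 37 C before compound addition in DMSO, then 24 hr at 37 C. One-Glo reagent was added and luminescence read after 30 min at room temperature.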

[35] = molecular target: Nuclear receptor subfamily 1 group I member 2 (Homo sapiens) (UniProt O75469); experiment: CYP3A4 induction through human pregnane X receptor (PXR) by small molecules, qHTS assay (AID 1346984); note: % is set by controls: 0 for no effect and ±100 for the full control effect; nearly all actives have a fitted effect of over 40% in size
How it was run: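 Human PXR activation is tracked via CYP3A4 promoter-luciferase in DPX-2 (HepG2) cells. Compounds treat cells for 24hr at 37C, and luminescence is read after One-Glo.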

[36] = molecular target: Nuclear receptor subfamily 1 group I member 2 (Homo sapiens) (UniProt O75469); experiment: Human pregnane X receptor (PXR) activation by small molecules, qHTS assay (AID 1346985)
How it was run: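 DPX-2 cells (HepG2 co-transfected with a PXR response element and a CYP3A4-promoter luciferase construct) were seeded at 2,000 per well, rested 5 hr at 37C, then exposed to DMSO-dissolved compounds for 24 hr. Activation was read as luciferase luminescence.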

COC(COC(N)=O)C1=C(N2CC2)C(=O)C(C)=C(N2CC2)C1=O (stereo unspecified)
inactive: Potency [2] | Potency [4] | Potency [5] | Potency [6] | outcome [7] | Potency [8] | Potency [9] | outcome [10] | Potency [11] | Potency [12] | Potency [13] | outcome [14] | outcome [15] | Potency [16] | Potency [17] | Potency [18] | Potency [22] | Potency [23] | Potency [29] | Potency [33] | max activation [34] -20.2% | Potency [35] | Potency [36]
active: Potency [1] 298 nM | Potency [3] 7500 nM | Potency [19] 1900 nM | Potency [20] 4.2 nM | Potency [21] 4.7 nM | Potency [24] 13300 nM | Potency [25] 1330 nM | Potency [26] 841 nM | Potency [27] 168 nM | Potency [28] 13400 nM | Potency [30] 531 nM | Potency [31] 6680 nM | Potency [32] 21100 nM
